This is one part of the list. Where a call stands in place of a potency, no number is given. Inconclusive results are not listed. The source made the active and inactive calls. Calls come from the whole dose curve; as a rule, active = well fitted cell-killing curve with a large enough effect; inconclusive = small, poorly fitted or top-dose-only effect, or effect the other way; inactive = no such curve, though single readings can be large or run the other way.
Potency is the fitted concentration of half-maximal effect.

This assay is described as follows: qHTS for Inhibitors of the vitamin D receptor (VDR): Hit Validation using a Cytotoxicity Assay (AID 602204).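 For potency: cells co-treated with VDR agonist LG190178 at 300 nM.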 Note: nearly all actives have a fitted effect of over 75% in size. To be noted: cytotoxicity counter-screen, cell viability; series mostly up to 48.3 µM. The text has this: The vitamin D receptor (VDR) is a ligand-activated transcription factor and is partially responsible for the regulation of the endocrine system. This includes the transcriptional regulation of genes involved in the production of the parathyroid hormone (PTH) and the regulation of the blood calcium level. High levels of PHT can cause hypercalcemia in the case of primary and tertiary hyperparathyroidism. The VDR-mediated gene regulation, activated by its ligand 1,25-dihydroxyvitamin D3 (1,25-(OH)2D3), is governed by the recruitment of coactivators. Our hypothesis is that small molecules, with the ability to inhibit the interaction between VDR and certain coactivators, are able to selectively modulate VDR-mediated transcription. Our long term objective is the application these VDR-coactivator inhibitors to study the role of VDR-coactivator binding for specific VDR regulated genes. Ultimately, these molecules can be developed into new treatments for hypercalcemic hyperparathyroidism. No small molecule or non-peptide inhibitors are known for the VDR-coactivator interaction.
In a collaboration between the University of Wisconsin, Milwaukee and the NIH Chemical Genomics Center (NCGC) a HTS-compatible enzymatic assay was developed. The assay uses fluorescence polarization as its read-out to measure the inhibition between VDR and coregulator peptide SRC2-3 exerted by small molecules. This assay was used to screen the NIH Molecular Libraries Small Molecule Repository (MLSMR). Cytotoxicity caused by screening compounds is a major concern for cell-based assays. This assay quantifies the amount of ATP generated by living cells and compounds that are active in this assay are undesirable for the project due to cytotoxicity. High concentrations of cycloheximide (protein synthesis inhibitor) and DMSO were used as positive and negative control, respectively.
NIH Chemical Genomics Center [NCGC]
NIH Molecular Libraries Probe Centers Network [MLPCN]
Assay Submitter (PI): Alexander Arnold, University of Wilwaukee
Plate: 384 white, solid bottom, tissue culture treated
Step 1: Plate 20,000 cell per well (32 uL)
Step 2: 4 hours incubation
Step 3: Add screening compounds
Step 5: 18 hour incubation
Step 6: Add Cell-Titer Glo (25 uL)
Step 7: 30 minutes incubation
Step 8: Read luminescence
In general terms: Quantitative high-throughput screening tests each substance at several concentrations.
Take `O=C(/C=C/c1ccc(Cl)c([N+](=O)[O-])c1)c1cccnc1`: the Potency entry was “inactive”.
As for `COc1ccc(OCc2nnc3n2N=C(c2ccccc2)C(CC(=O)O)S3)cc1` (centres undefined), the entry is “inactive”; as for `Cc1ccc(-c2nc3ccccn3c2Nc2c(C)cccc2C)o1`, “inactive”.
For the molecule `Cc1cccc(Oc2c([N+](=O)[O-])c(=O)n(C)c3ccccc23)c1`, the Potency result was “inactive”.
As to `O=[N+]([O-])/C=C/c1ccc2c(ccn2Cc2ccccc2)c1`, the Potency is 9.2 µM (active).
As for `O=C1C=C(c2ccc(Cl)cc2)C(=O)N1Nc1ccccc1`, the figure is 23.1 µM (active); as for `Cc1nc(-c2ccccc2)sc1C(=O)/C=C/c1ccccc1`, “inactive”.
For the molecule `C[C@@H](NC(=O)OC(C)(C)C)c1nnc(S(=O)(=O)Cc2ccccc2)o1`, the Potency result was “inactive”.
As to `CCOC(=O)c1sc(=S)n2c1[nH]c(=O)c1ccc(C(=O)OC)cc12`, the Potency result is “inactive”.
As for `O=c1[nH]c(/C=C\c2cccc(C(F)(F)F)c2)nc(O)c1[N+](=O)[O-]`, the Potency result is “inactive”.
Consider `Cc1cc(C)nc(S/C=C/C(=O)c2ccccc2)n1`, for which the Potency was 23.8 µM (active).
`CSc1nnc(NC(=O)c2nc(S(=O)(=O)Cc3ccc(C)cc3)ncc2Cl)s1`: the Potency was 16.4 µM (active).
Consider `c1ccc2c(C[n+]3csc4ccccc43)cccc2c1`, for which the Potency entry was “inactive”.
As for `O=C(/C=C/c1ccccc1)c1ccccc1O`, the Potency entry was “inactive”.
For the molecule `C=CCOc1ccc(/C=C2/C(=O)ON=C2C)cc1OCC`, the Potency result was “inactive”.
In the case of `CC1CCN(C(=S)c2ccc(-c3ccc(Cl)cc3Cl)o2)CC1`, the Potency entry was “inactive”.
As to `CCCCS(=O)(=O)c1oc(-c2cccs2)nc1S(=O)(=O)c1ccccc1`, the Potency was 9.47 µM (active).
`Cc1cccc([C@H]2[C@@H]3C=CC[C@@H](C)[C@@H]3C(=O)N2Cc2ccccc2)c1`: the Potency is 23.8 µM (active).
`Cc1cccc(CS(=O)(=O)c2ncc(Cl)c(C(=O)Nc3ccc(F)cc3)n2)c1`: the Potency is 11.2 µM (active).
`CC(=O)N1CC[n+]2c(-c3ccc([N+](=O)[O-])cc3)csc21`: the Potency entry is “inactive”.
As for `O=c1cc(CO)oc(C(Nc2cccc(C(F)(F)F)c2)c2ccccn2)c1O` (centres undefined), the entry is “inactive”.
The result for `O=C(/C=C/c1ccc(Cl)cc1Cl)c1cccnc1` reads “inactive”; that for `CCOc1ccc(N(Cc2ccccc2)C(=O)c2nc(S(C)(=O)=O)ncc2Cl)cc1`, 16.8 µM (active).
Take `COc1ccc(CS(=O)/C(Cl)=C(/Cl)C(=O)Nc2ccc(OC)nc2)cc1` (centres undefined): the Potency is 2.59 µM (active).

These data come from PubChem BioAssay (NCATS).
